Screens as filed in PubChem BioAssay.
Most compounds without a hit are left out; they make up all but 1.3% or so of the library.
Pin1 inh – inhibitors of human Pin1. Q13526. Pin1 FP peptide displacement, HiFluor488, 10 min. Potency, µM (top dose mostly 115 µM), most hits filed as inhibitors. 0.009% of 390,000 active. AID 504891; active = well fitted inhibition curve with a large enough effect in the polarisation, with a control signal flat, not every such curve was filed as active; inconclusive = small, poorly fitted or top-dose-only effect, or effect the other way, or a change in a side signal; inactive = no such curve, though single readings can be large or run the other way; the % refers to the polarisation
Target sequence (Q13526 whole entry, looked up): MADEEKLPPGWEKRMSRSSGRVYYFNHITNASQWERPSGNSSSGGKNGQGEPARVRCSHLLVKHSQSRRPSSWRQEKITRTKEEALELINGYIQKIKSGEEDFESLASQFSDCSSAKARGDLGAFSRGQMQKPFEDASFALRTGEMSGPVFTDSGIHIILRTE
WRN inhibitor – WRN helicase (human) inhibition. AID 651768. Potency, µM (highest dose often 114 µM), actives largely listed as inhibitors. WRN helicase unwinding, fluorescent forked duplex, kinetic. 0.46% of 360,000 active. Q14191; also: nearly all actives have a fitted effect of over 55% in size
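Fluorescence dequenching readout, ex 525 nm/em 598 nm, kinetic mode: forked duplex DNA (100 nM final) with adjacent fluorophore and quencher unwound by WRN (20 nM final) with 2 mM ATP. Compound preincubation 15 min, room temperature.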
FEN1 inh – human FEN1 inhibition | P39748 | Recombinant FEN1 flap cleavage, fluorescence, 15 min | Potency, µM (series often up to 114 µM), hits mostly inhibitors | 0.35% of 390,000 active | AID 588795; also: nearly all actives have a fitted effect of over 65% in size
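Recombinant FEN1 (10 nM) was preincubated with pin-transferred compounds for 15 min at room temperature, then flap DNA substrate (50 nM final) was added. Plates were read at 0 and 15 min, and normalized concentration–response data were fitted to a four-parameter Hill equation.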
Tb PGK inh – blocks T. brucei phosphoglycerate kinase. Potency, µM (titrated, usually from 57.5 µM), usual class: inhibitors. AID 602233. PGK/GAPDH coupled, Kinase-Glo luminescence, 60 min. 0.043% of 380,000 active. P07378; also: nearly all actives have a fitted effect of over 60% in size
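Recombinant glycosomal PGK reaction used 1,3-bisphosphoglycerate generated in-well by GAPDH (100nM final) in 100mM TEA pH 7.6, 5mM MgCl2, 0.01% Tween-20. After 60 minutes at room temperature, ATP was read by Kinase-Glo Plus luminescence end-point.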
Glioma ERSR ind – induces the endoplasmic reticulum stress response in human glioma cells; U87-MG GRP78 promoter luciferase reporter, 16 h; Potency, µM, hits mostly activators; 0.02% of 420,000 active; AID 602332; also: series mostly up to about 76 µM; nearly all actives have a fitted effect of over 35% in size
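Stably transfected U87-MG human glioma cells carrying a GRP78-based luminescent sensor were seeded at 1000 cells/well, pin-dosed with compounds and incubated 16 h. Luciferase reagent was then added, and end-point luminescence was read after 10 min at room temperature.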
PI5P4K alpha inh – blocks human PI5P4K alpha kinase activity; P48426; max response, %; PI5P4Kalpha enzyme, ADP-Glo luminescence, 60 min; stronger effect = lower value; AID 652105; 1.2% of 330,000 active; active = max response of -50% or lower; inconclusive = between -30% and -50%; inactive = -30% or higher; also: value at the top dose of about 77 µM
Target sequence (P48426 whole entry, looked up): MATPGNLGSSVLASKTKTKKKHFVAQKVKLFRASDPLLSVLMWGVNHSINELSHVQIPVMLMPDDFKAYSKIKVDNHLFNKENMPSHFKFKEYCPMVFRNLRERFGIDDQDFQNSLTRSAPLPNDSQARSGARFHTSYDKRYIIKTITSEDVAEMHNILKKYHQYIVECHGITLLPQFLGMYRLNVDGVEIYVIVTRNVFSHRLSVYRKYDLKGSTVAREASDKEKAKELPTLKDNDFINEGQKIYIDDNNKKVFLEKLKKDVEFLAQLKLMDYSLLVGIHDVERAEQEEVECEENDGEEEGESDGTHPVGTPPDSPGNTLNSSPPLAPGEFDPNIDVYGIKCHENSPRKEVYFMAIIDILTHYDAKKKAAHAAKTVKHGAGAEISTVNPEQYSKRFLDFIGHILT
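PI5P4Kalpha ADP-Glo assay; 5 microM ATP final; 60 min RT reaction; HEPES pH 7.4/EGTA/CHAPS, 5% DMSO; controls lacking substrate or enzyme; luminescent end-point.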
Each line names hits and unclear results; the compound was inactive in the other large screens. Unless noted, calls follow the shape of the dose curve; as a rule, active = well fitted curve in the direction sought with a large enough effect; inconclusive = small, poorly fitted or top-dose-only effect, or another doubt; inactive = no such curve, though single readings can be large; an effect the other way counts as inactive or inconclusive.

CCOC(=O)c1ccc(-n2cnc3c(c2=N)C(c2cccc(OC)c2)c2c(ccc4ccccc24)O3)cc1 (stereo not given)	none (no result: WRN inhibitor, FEN1 inh, Tb PGK inh, Glioma ERSR ind, PI5P4K alpha inh)
Cc1cc(C)c(S(=O)(=O)/N=C2\C=C(NS(=O)(=O)c3ccccc3)C(=O)c3ccccc32)c(C)c1	none
Cc1cc(/C=C2/C(=N)N3C(=NC2=O)SN=C3S(C)(=O)=O)c(C)n1-c1ccccc1F	PI5P4K alpha inh -61.7
O=C(/C=C/c1cccc(Br)c1)Nc1nn[nH]n1	PI5P4K alpha inh -68.7 (no result: Pin1 inh)
O=C1NC2CCCCC2C(=O)N1OS(=O)(=O)c1ccccc1 (stereo not given)	Pin1 inh inconclusive, WRN inhibitor 50µM
Cc1ccc(CCNc2nc3c(S(=O)(=O)c4ccccc4)nnn3c3ccsc23)cc1	FEN1 inh 89.1µM (no result: WRN inhibitor, PI5P4K alpha inh)
Cc1c(C(N)=O)c(-c2ccccc2)nn1-c1ccccc1	none
C=CCn1c(SCC(=O)Nc2ccccc2-c2ccccc2)nc2cc(C(=O)O)ccc2c1=O	PI5P4K alpha inh -55
N#Cc1nc(Nc2cccc([N+](=O)[O-])c2)nc(NC2CCCC2)n1	none (no result: WRN inhibitor, FEN1 inh, Tb PGK inh, Glioma ERSR ind, PI5P4K alpha inh)
Cn1c(=NC(=O)c2ccccc2[N+](=O)[O-])sc2cc(S(C)(=O)=O)ccc21	none
O=c1c(O)c(-c2ccc(O)cc2)oc2cc(O)cc(O)c12	FEN1 inh inconclusive, PI5P4K alpha inh -73
Cc1cccc2sc(NNC(=O)c3cc(=O)c4ccccc4o3)nc12	PI5P4K alpha inh -52
Cc1ccc(NC(=O)CN(CCc2ccccc2)S(=O)(=O)c2ccccc2)c(C)c1	Pin1 inh inconclusive (no result: WRN inhibitor, PI5P4K alpha inh)
CCN(CC)C1=CC2=CC(=C(C#N)C#N)CCC2CC1 (stereo not given)	Pin1 inh inconclusive, FEN1 inh inconclusive
C/C(N)=C(/C#N)C(=O)CN1C(=O)NC(Cc2c[nH]c3ccccc23)C1=O (stereo not given)	Pin1 inh inconclusive, PI5P4K alpha inh -66
Cc1ccc2nc(N3C(=O)C(O)=C(C(=O)c4ccc(C)o4)C3c3ccco3)sc2c1 (stereo not given)	PI5P4K alpha inh inconclusive
COC(=O)c1ccc(-c2ccc(/C=N/NC(=O)Cc3nnc(N)s3)o2)cc1	Pin1 inh inconclusive, PI5P4K alpha inh -56
CCOC(=O)CN1C(=O)S/C(=C\c2ccc(-c3cccc(C(=O)O)c3C)o2)C1=O	none
C#CCOCCOCCOCCNc1nc(N2CCN(C(=O)CCCCCCCCCCNC(=O)[C@H](CCCCN)n3cc(CCO)nn3)CC2)nc(N2CCN(C(=O)CCCCCCCCCCNC(=O)[C@H](CCCCN)n3cc(C[C@@H](C)CC)nn3)CC2)n1	WRN inhibitor 50.1µM, FEN1 inh 28.2µM, PI5P4K alpha inh -61.6
OCC1CCCN(c2nc3cc4c(cc3cc2CNCc2cccc(C(F)(F)F)c2)OCO4)C1 (stereo not given)	none (no result: Pin1 inh, WRN inhibitor, FEN1 inh, Tb PGK inh, PI5P4K alpha inh)
COc1ccc2nc(NNC(=O)c3cc(=O)c4ccccc4o3)sc2c1	PI5P4K alpha inh -76
Cc1cnc(SCc2ccccn2)nc1C1CCCN(C(=O)c2noc3c2CCCC3)C1 (stereo not given)	none (no result: Pin1 inh, WRN inhibitor, FEN1 inh, Tb PGK inh, PI5P4K alpha inh)
O=C(Nc1ccc(Cl)cc1Cl)c1cccc(N2C(=O)C=CC2=O)c1	PI5P4K alpha inh -51.1
O=C(N/N=C/c1cccc(F)c1)c1cc(-c2ccco2)nc2ccccc12	WRN inhibitor 56µM, FEN1 inh inconclusive, Tb PGK inh inconclusive, PI5P4K alpha inh -88 (no result: Pin1 inh)
Cn1ccnc1C1CCCCN1C(=O)CN1Cc2ccccc2OC(c2ccccc2F)C1 (stereo not given)	none (no result: Pin1 inh, WRN inhibitor, FEN1 inh, Tb PGK inh, PI5P4K alpha inh)
COc1ccc(NC(=O)c2cc(-c3ccc(C)o3)nc3ccccc23)c(OC)c1	none
CCOC(=O)c1c(C)oc2c1c(CN1CCN(C(=O)OCC)CC1)c(O)c1ccccc12	Pin1 inh inconclusive, WRN inhibitor inconclusive, PI5P4K alpha inh -56
C#CCOCCOCCOCCNc1nc(N2CCN(C(=O)CCCCCCCCCCNC(=O)[C@@H](CCSC)n3cc(CCO)nn3)CC2)nc(N2CCN(C(=O)CCCCCCCCCCNC(=O)[C@H](CO)n3cc(CCCCCN)nn3)CC2)n1	WRN inhibitor 50.1µM, FEN1 inh inconclusive, PI5P4K alpha inh inconclusive
CS(=O)(=O)N1CCN(c2nc(-c3ccc(Br)cc3)cs2)CC1	none (no result: WRN inhibitor, FEN1 inh, Tb PGK inh, Glioma ERSR ind, PI5P4K alpha inh)
NNC(=O)C(C(=O)OCc1ccccc1)c1ccccc1 (stereo not given)	none (no result: WRN inhibitor, FEN1 inh, Tb PGK inh, Glioma ERSR ind, PI5P4K alpha inh)
CCOC(=O)CSc1nnc(-c2ccccc2)o1	none
S=C(NCCCc1cnc[nH]1)NCCN(Cc1ccc(Cl)c(Cl)c1)c1ccc(Br)cn1	none (no result: WRN inhibitor, FEN1 inh, Tb PGK inh, Glioma ERSR ind, PI5P4K alpha inh)
